About 83,000 compounds went through this panel and 20% of them were active in at least one assay; those are over-represented in the sample as a whole.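 For each line, cells grew in 96-well plates with the test compound present at a single concentration for 48 hours.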 A number with no mark means an inactive call. The source made the active and inactive calls. Rule for the calls: active = growth percent below 10; inactive = the rest.
These compounds were tested on K-562 leukemia (assay: NCI-60 one-dose screen, 48 h (100 = growth as untreated, 0 = no growth, -100 = all killed)). Details: 10 µM.
`Cc1cc(C)c(CCc2cc(C)c(C)cc2C)cc1C` showed a growth of 94.8%. Work on `O=C1OCC2=C1C(c1ccc(Cl)c(Cl)c1)c1cc3c(cc1N2CCO)OCCO3` (stereo not given) yielded a growth of 17.8%. In the case of `c1ccc2c(c1)oc1c3c(ccc12)NCCC3`, the growth is reported as 98.4%. `O=C(CNC(=O)OCc1ccccc1)NCC(=O)Oc1ccc([N+](=O)[O-])cc1` showed a growth of 117%. With `COC(=O)c1c(-c2ccccc2)csc1NC(=O)c1c(-c2ccccc2)noc1C` the growth was 18.5%. `COc1cc(CNc2ccccc2C(=O)N2CCN(C(=O)c3cc(-c4cc(OC)c(OC)c(OC)c4)n4nc(-c5ccccc5)cc4n3)CC2)cc(OC)c1OC` showed a growth of 22.8%. Work on `COc1ccc2c(c1)C(=O)c1c-2c(OCCN2CCCCC2)nc2ccc(OC)cc12` yielded a growth of 11.2%. For `COc1ccc(Cn2c(C(N)=O)cc3c2-c2nc(N)ncc2CCC3)cc1`, the growth was 107%. `CN(C)CCOc1nc2ccccc2c2c1-c1ccc(Cl)cc1C2=O` was tested, and the growth was -29.9% (active). `O=C(O)C(SC(C(=O)O)c1ccccc1)c1ccccc1` (stereo not given) was tested, and the growth was 98.6%. `CC(=O)c1cc(Cl)ccc1O` was tested, and the growth was 103%. `N=C1c2nc3n(c2C(=O)c2nc4n(c21)CCCC4)CCCC3` showed a growth of 81.4%. Work on `CCc1ccc2c(c1)N(CCO)C1=C(C(=O)OC1)C2c1ccccc1` (stereo not given) yielded a growth of 49.1%. With `Oc1[nH]c2ccc(Cl)cc2c1/C=c1/ccc2c(c1)N=C(c1cc(F)cc(F)c1)N=2` the growth was 14.8%. For `CCN(CC)CCN1CC(=O)Nc2cc(Cl)ccc21`, the growth was 120%. For `FC(F)(F)c1ccc2nc(-c3nc(-c4ccccc4)n4ccccc34)[nH]c2c1`, the growth was 82.7%. In the case of `COc1cccc(C2C3=C(COC3=O)N(CCO)c3cc(OC)ccc32)c1` (stereo not given), the growth is reported as 17.1%. In the case of `Nc1ccn(C2CC(O)C(CO)O2)c(=O)n1` (stereo not given), the growth is reported as 99.5%. `O=c1cc(-c2ccccc2)[nH]n1-c1nc2ccccc2[nH]1` gave a growth of 10.1%. Compound `C[N+](C)(C)c1ncnc2nc[nH]c12` has a growth of 73.3%. `O=C1OCC2=C1C(c1cccc(Br)c1)c1cc3c(cc1N2CCO)CCC3` (stereo not given) showed a growth of 19.4%. Work on `CC(C)=CCc1ccc(O)c(=O)cc1C(C)C` yielded a growth of 11.1%. Work on `Oc1[nH]c2ccc(Cl)cc2c1/C=c1/ccc2c(c1)N=C(c1cccs1)N=2` yielded a growth of 30.9%. `CCOC(=O)CNC(=O)CCCCSc1ncnc2nc[nH]c12` was tested, and the growth was 85.7%. With `N=c1c2c(-c3ccccc3)c(-c3ccccc3)n(Cc3ccccc3)c2ncn1CCCO` the growth was -0.624% (active).

What follows are compounds tested on MALME-3M melanoma in the same assay as above. Details: 10 µM.
`CCCCCCCCCCCCCCCCCC(=O)OCCCCCCC` showed a growth of 115%. For `COc1cc([C@@H]2c3cc4c(cc3C(Br)[C@H]3COC(=O)[C@H]23)OCO4)cc(OC)c1OC` (stereo not given in full), the growth was 31.5%. Compound `CO/N=C(/C(=O)NC1C(=O)N2C(C(=O)O)=C(COC(N)=O)CSC12)c1ccco1` (stereo not given) has a growth of 94.3%. With `O=C(NN1C(=O)CSC1c1ccc(Cl)cc1)c1cccnc1` (stereo not given) the growth was 88.8%. `CC1CC(=O)OC(C)C1` (stereo not given) showed a growth of 98.7%. `CN(C)CCS(=O)(=O)CCN(C)C` gave a growth of 117%. `O=C(O)CN1C(=O)c2cccc3cccc(c23)C1=O` showed a growth of 102%. Compound `CCn1cc(C(=O)O)c(=O)c2cnc(N3CCCC3)nc21` has a growth of 92.8%. `COc1ccc(NC(=O)CSc2nc3ccccc3c(=O)n2CCc2ccccc2)cc1` showed a growth of 60.3%. For `COc1ccc(C2CC(c3ccc(N(C)C)cc3)=NN2c2ccc(S(N)(=O)=O)cc2)cc1` (stereo not given), the growth was 83%.

The compounds below were run on MDA-MB-231 breast in the same assay as above. Details: 10 µM.
With `Cc1cc(C)c(CCc2cc(C)c(C)cc2C)cc1C` the growth was 104%. Compound `O=C1OCC2=C1C(c1ccc(Cl)c(Cl)c1)c1cc3c(cc1N2CCO)OCCO3` (stereo not given) has a growth of 26.6%. For `c1ccc2c(c1)oc1c3c(ccc12)NCCC3`, the growth was 90.2%. With `O=C(CNC(=O)OCc1ccccc1)NCC(=O)Oc1ccc([N+](=O)[O-])cc1` the growth was 106%. In the case of `COC(=O)c1c(-c2ccccc2)csc1NC(=O)c1c(-c2ccccc2)noc1C`, the growth is reported as 59.2%. Compound `COc1cc(CNc2ccccc2C(=O)N2CCN(C(=O)c3cc(-c4cc(OC)c(OC)c(OC)c4)n4nc(-c5ccccc5)cc4n3)CC2)cc(OC)c1OC` has a growth of 67.8%. Work on `CN1CCCNc2c(c(=O)c2=O)NCCCN(C)CCCNc2c(c(=O)c2=O)NCCCN(C)CCCNc2c(c(=O)c2=O)NCCCN(C)CCCNc2c(c(=O)c2=O)NCCCN(C)CCCNc2c(c(=O)c2=O)NCCCN(C)CCCNc2c(c(=O)c2=O)NCCCN(C)CCCNc2c(c(=O)c2=O)NCCC1` yielded a growth of 46.5%. For `COc1ccc2c(c1)C(=O)c1c-2c(OCCN2CCCCC2)nc2ccc(OC)cc12`, the growth was 66.5%. Compound `CCCCCCCCCCCCCCCCCC(=O)OCCCCCCC` has a growth of 98.7%. With `COc1cc([C@@H]2c3cc4c(cc3C(Br)[C@H]3COC(=O)[C@H]23)OCO4)cc(OC)c1OC` (stereo not given in full) the growth was -5.49% (active). With `COc1ccc(Cn2c(C(N)=O)cc3c2-c2nc(N)ncc2CCC3)cc1` the growth was 88.9%. `CN(C)CCOc1nc2ccccc2c2c1-c1ccc(Cl)cc1C2=O` gave a growth of 14.8%. For `CO/N=C(/C(=O)NC1C(=O)N2C(C(=O)O)=C(COC(N)=O)CSC12)c1ccco1` (stereo not given), the growth was 107%. In the case of `O=C(O)C(SC(C(=O)O)c1ccccc1)c1ccccc1` (stereo not given), the growth is reported as 115%. `CC(=O)c1cc(Cl)ccc1O` showed a growth of 100%. `O=C(NN1C(=O)CSC1c1ccc(Cl)cc1)c1cccnc1` (stereo not given) gave a growth of 156%. Compound `N=C1c2nc3n(c2C(=O)c2nc4n(c21)CCCC4)CCCC3` has a growth of 82.6%. In the case of `CCc1ccc2c(c1)N(CCO)C1=C(C(=O)OC1)C2c1ccccc1` (stereo not given), the growth is reported as 103%. In the case of `CC1CC(=O)OC(C)C1` (stereo not given), the growth is reported as 113%. `Oc1[nH]c2ccc(Cl)cc2c1/C=c1/ccc2c(c1)N=C(c1cc(F)cc(F)c1)N=2` gave a growth of 79.3%. Compound `CCN(CC)CCN1CC(=O)Nc2cc(Cl)ccc21` has a growth of 116%. With `CN(C)CCS(=O)(=O)CCN(C)C` the growth was 88.5%. Work on `FC(F)(F)c1ccc2nc(-c3nc(-c4ccccc4)n4ccccc34)[nH]c2c1` yielded a growth of 22.1%. For `COc1cccc(C2C3=C(COC3=O)N(CCO)c3cc(OC)ccc32)c1` (stereo not given), the growth was 8.33% (active). Work on `O=C(O)CN1C(=O)c2cccc3cccc(c23)C1=O` yielded a growth of 85.1%. In the case of `Nc1ccn(C2CC(O)C(CO)O2)c(=O)n1` (stereo not given), the growth is reported as 115%. `CCn1cc(C(=O)O)c(=O)c2cnc(N3CCCC3)nc21` showed a growth of 106%. In the case of `O=c1cc(-c2ccccc2)[nH]n1-c1nc2ccccc2[nH]1`, the growth is reported as 73%. For `Cc1ccc(NC(=O)CSc2nc3ccccc3c(=O)n2CCc2ccccc2)c(C(=O)O)c1`, the growth was 90.6%. `COc1ccc(NC(=O)CSc2nc3ccccc3c(=O)n2CCc2ccccc2)cc1` was tested, and the growth was 61.5%. `C[N+](C)(C)c1ncnc2nc[nH]c12` showed a growth of 111%. `O=C1OCC2=C1C(c1cccc(Br)c1)c1cc3c(cc1N2CCO)CCC3` (stereo not given) was tested, and the growth was -13% (active). `O=c1c2ccccc2nc(SCCN2CCCCC2)n1CCc1ccccc1` showed a growth of 66.5%. `COc1cc(NC(=O)CSc2nc3ccccc3c(=O)n2CCc2ccccc2)cc(OC)c1OC` was tested, and the growth was -17% (active). `CC(C)=CCc1ccc(O)c(=O)cc1C(C)C` showed a growth of 52.4%. For `COc1ccc(C2CC(c3ccc(N(C)C)cc3)=NN2c2ccc(S(N)(=O)=O)cc2)cc1` (stereo not given), the growth was 67.7%. With `Nc1ncn([C@@H]2O[C@H](CO)[C@@H](O)[C@H]2O)c(=O)n1` the growth was -3.92% (active). Compound `Oc1[nH]c2ccc(Cl)cc2c1/C=c1/ccc2c(c1)N=C(c1cccs1)N=2` has a growth of 91.2%. `CCOC(=O)CNC(=O)CCCCSc1ncnc2nc[nH]c12` gave a growth of 108%. Compound `N=c1c2c(-c3ccccc3)c(-c3ccccc3)n(Cc3ccccc3)c2ncn1CCCO` has a growth of 39%.

— PubChem BioAssay (NCI)
